Measured values as given in the supplement of paper PMC11417369.
± gives the standard deviation of the averaged measurements. In all, about 25,000 sequences were measured (“ln(normalized median fluorescence intensity)”: median about 10, highest 2% from about 12 on). Only a selection was taken, and the highest values are over-represented in it overall.

test system: PfAP2-G AP2 domain (GST-tagged); experiment: gcPBM binding intensity (ln(normalized median fluorescence intensity)); higher = stronger DNA binding
Summary of the method: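 GST-tagged P. falciparum DNA-binding domains produced in E. coli were incubated for 1 h on an Agilent 4 × 180k array of primer-extended double-stranded 36-bp intergenic genomic probes with negative controls. Binding intensity is the highest Masliner-normalised natural-log median intensity across replicate spots of either probe orientation, with bound protein detected by Alexa488 anti-GST antibody at 488 nm.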

Row | Sequence | gcPBM binding intensity (ln)
1 | TGATTATCCTATATATATTTCATAATGGAAAAAAAT [TGCATGCA_negctrl_site444] | 9.89 ± 0.35
2 | AAATGTATAATTTTTTAATACACTTATTTAAAATAA [CACACA_negctrl_site797] | 10.1 ± 0.2
3 | AATAATTATAAAAAATGTACAAAAAAAAAAAAAAAA [XGTACX_site3681] | 10.5 ± 0.83
4 | TATATCTGTTTATATTGTACACATATATATATATAT [XGTACX_site714] | 11.4 ± 0.93
5 | GTTATTCTTAATTTTTGTACACATTTTTATATTATT [XGTACX_site7227] | 11.4 ± 0.7
6 | CAAAAATAATTTAGGTGTACAAATTTGACAAAAAAA [XGTACX_site188] | 11.7 ± 0.59
7 | AAAAATTTAAGTGGGGGTACATTTTTTTAACACCTT [XGTACX_site1093] | 11.6 ± 0.66
8 | TTCTTTTTCCAATTTGCACACCACAAAATTATATAT [CACACA_site2909] | 10.5 ± 0.28
9 | TAAAATAATAAACAGAAGAAATCATTCATATAAAAA [XGTACX_negctrl_site502] | 9.635 ± 0.035
10 | AATAAAAAACTACAATATACAAAATTATTAAATCAA [GTGCAC_negctrl_site703] | 9.56 ± 0.35
11 | CTTATTTCCTTTTGTAGTACCTTATAATATATATAA [XGTACX_site8873] | 11.3 ± 0.69
12 | TGTTTATTTTTAAAAAGTACATATTTAAAAAACTTC [XGTACX_site271] | 11.4 ± 1
13 | ATTTTTTCTGTCTTAATTGGACCCACTGCAAATGGG [CACACA_negctrl_site1158] | 10.9 ± 0.54
14 | GTTCATAAAAATTTTTGTACCCATAAAATATTCCTC [XGTACX_site8611] | 11.2 ± 0.65
15 | TTGTATATATATGGAAAAATATATATATATATATAT [GTGCAC_negctrl_site591] | 10.3 ± 0.83
16 | GAAAATAGCTAAAATACACACAATTAAAAATTATTA [CACACA_site3506] | 9.84 ± 0.16
17 | TTAAATACTAAAAAGTGTACACATACATAAAAAATT [XGTACX_site6261] | 11.7 ± 0.92
18 | CAACAAAAATTATTTACACACAAAAGGCAAGGAAAT [CACACA_site1971] | 10.5 ± 0.28
19 | GGTTCATTAAAGTGTACACATAAATACCGTAACATT [CACACA_site6002] | 11.9 ± 1
20 | TTATACGAAGTACGTACACACACTTATATGTTACTA [CACACA_site4019] | 11.6 ± 0.94
21 | TTTTTCCAATCAGATGCATGTTACTATATTTGGTTC [TGCATGCA_site52] | 9.96 ± 0.014
22 | CTTTATATATTTTATTGTACTTAAAAAAAAAAAAAA [XGTACX_site2134] | 11.4 ± 1.1
23 | ATATCGAAAATTTGGTGTACATTTTTATTTGTTCAA [XGTACX_site3094] | 11.5 ± 0.93
24 | TAAAATAAAAAAGTAGTACACACTTCACGATATTTT [CACACA_site3896] | 11.6 ± 0.91

Row | Sequence | gcPBM binding intensity (ln)
25 | ATAAAAATAAAAAGATGTACGTATTTTTTTTTTTTT [XGTACX_site5329] | 11.6 ± 0.91
26 | TGACATATAAAATATTCACACACAAGTTATAGTTCT [CACACA_site9209] | 9.74 ± 0.11
27 | TTAGTATATTTTTCCTGTACGTACTCAGATACAAAT [XGTACX_site7397] | 11.7 ± 0.91
28 | AACATATACACGAACACACACACATATATATATATA [CACACA_site502] | 10.3 ± 0.26
29 | AAAAAAATATAAATACGTACATATATATATATATAT [XGTACX_site432] | 11.5 ± 0.98
30 | AAAAAATTCTGGTACTGTACACATTTTTTTAAATTT [XGTACX_site6904] | 11.7 ± 1
31 | TTTTTTATTTGACAAGCACACACTTAAATATATATA [CACACA_site3358] | 10.2 ± 0.33
32 | AAAATTAAAAAGAACACACAAATATATCTATAATAA [CACACA_site7660] | 9.81 ± 0.26
33 | TTTTGTTGTTGTTGTTGTACATAAATAATAAAATAT [XGTACX_site8681] | 11.3 ± 0.95
34 | AAATTAATAAATATTTTTATAAATTATAATATTAAT [GTGCAC_negctrl_site533] | 9.37 ± 0.16
35 | AAAATGTGCCCACGCGTACACACAAAAAAAGAAAAA [CACACA_site2004] | 11.6 ± 0.79
36 | TTATAAAAATACAGTTAACACACATGTGTATATATA [CACACA_site9257] | 10.4 ± 0.25
37 | ATTAACACATTTAAGTGTACATATATAAATATATAT [XGTACX_site7098] | 11.4 ± 0.83
38 | TATTATGTCTAAAATAACATATTAATATATTATTTC [CACACA_negctrl_site285] | 9.77 ± 0.11
39 | ATGTATGAAAAAATGTGTACATAATTTTTTTTTTTT [XGTACX_site5444] | 11.7 ± 1
40 | AAATATAATTAATGATGTACACTTATAGATATTGAT [XGTACX_site8435] | 11.4 ± 0.68
41 | ACTTCATTTTATAAGTGTACATAATTTGTTTATATA [XGTACX_site5453] | 11.5 ± 0.85
42 | TATTTGTGCCAAAAATGAAAAAGTTTGTATAAAACC [CACACA_negctrl_site1406] | 10.1 ± 0.17
43 | TACATACACGGACACACACACATATATATATATATA [CACACA_site5883] | 11.3 ± 0.88
44 | TATTGTATCCTTAATGCATGCACCAAATAAAAAAAG [TGCATGCA_site541] | 10.5 ± 0.54
45 | ATTTTTTTTTTTTATAGTGGATCCACATTTGCCATT [CACACA_negctrl_site1284] | 10.3 ± 0.36
46 | AATGTATAATTATAATGTACAAATAATATATAATAT [XGTACX_site5407] | 10.9 ± 0.4
47 | AATGATTTTGATTAACGTACGTACAAATATATATAT [XGTACX_site6604] | 11.5 ± 0.82
48 | ACAATATGCAAAAAGTGTACACATTCATTTATATAA [XGTACX_site1061] | 11.7 ± 0.86

Row | Sequence | gcPBM binding intensity (ln)
49 | AAAAAAAAAAAGAAGGGTACATATTATATATAATAT [XGTACX_site6204] | 11.2 ± 0.76
50 | TTTTACTCTTAAAATAATAAAAAATATTCACATTTA [CACACA_negctrl_site1508] | 9.63 ± 0.085
51 | AAAAAAAAAAAAAAAAAAAAAAAAAAAAATAAAAAA [CACACA_negctrl_site59] | 11 ± 0.47
52 | ACCATTTGTACTTACGCACACATAAAATATATATAT [CACACA_site1545] | 11.5 ± 1
53 | TTAAGAAACAAAGAAAGTACACAACATAATATAGAA [XGTACX_site477] | 11.4 ± 0.69
54 | ATTATATTAAAATACACACCCAAATATTAAAAAGAT [CACACA_site5613] | 10.4 ± 0.19
55 | AATGCTATCTTCTTATTTTTCATACACAACATGAAC [CACACA_negctrl_site1809] | 10.2 ± 0.11
56 | TATTTGTGTATTTTTACACACATTAATATATTTATA [CACACA_site7562] | 9.9 ± 0.2
57 | TAATTTTCATATTTCTGTACATATATTATAAATATA [XGTACX_site3480] | 11 ± 0.69
58 | TATATATATCTGTACACACACACATATAAATAAATA [CACACA_site4405] | 11.4 ± 1
59 | TTTTTTTTTTTTGGTAGTACATAAATATTTTATGGA [XGTACX_site6851] | 12 ± 1.7
60 | TAAAGTAAAGACATACTTATTTTCCATCCACTTCTT [CACACA_negctrl_site1288] | 10 ± 0.18
61 | TAAATTATAATATGCACACAAAATGTTATATTAAAA [CACACA_site376] | 9.97 ± 0.26
62 | ACTTATAAAATAACATGTACAAATATTTATTATATA [XGTACX_site133] | 11 ± 0.54
63 | ATATTGTGTTATAAATGTACACAATTTCCTTTCATA [XGTACX_site7481] | 11.3 ± 0.79
64 | AAATATATATATTTACGTACATATATACAAATAGAG [XGTACX_site6067] | 11.4 ± 0.81
65 | ATAAATAATATAAATACACACTAAAAAAGATATATA [CACACA_site6397] | 10.01 ± 0.014
66 | AAAATTCATCCAACAAGTACATAAATATAATATTAT [XGTACX_site4596] | 11.3 ± 0.79
67 | AGTTATTTTAAATGTAGTACACAAAAGAAATATTAA [XGTACX_site4092] | 11.6 ± 0.94
68 | ACATACATACACCCACGTACGTACCGAAACACCACC [XGTACX_site1212] | 11.7 ± 1.1
69 | ATGTTGTGTATATATACACACATACATATATATATA [CACACA_site8461] | 10.4 ± 0.43
70 | ATATATACCTATATTACACACTTCTTATTCTAAGAA [CACACA_site7421] | 9.865 ± 0.092
71 | CATAAAATTGTATTTTGTACACATTTTGTATACATT [XGTACX_site5705] | 11.4 ± 0.82
72 | TAAAAATGGGTATGTACACACTTTATTTTTAATACA [CACACA_site5404] | 11.5 ± 0.92

Row | Sequence | gcPBM binding intensity (ln)
73 | ATATATATATATAAATGTACATTGTGTGTTGTAAGA [XGTACX_site2434] | 10.8 ± 0.38
74 | TATAAGAATAAAAAGGGTACATAAAATAATAATATA [XGTACX_site2355] | 11.3 ± 0.73
75 | ATTTTTTTACTGCAACCATATTTTTCCCTTTTATTC [CACACA_negctrl_site1282] | 10.12 ± 0.085
76 | ACATATAATATAAAGTGTACAAGAAAATAAAAATAA [XGTACX_site1273] | 11.3 ± 0.77
77 | AAAAAATATTTTTACAGTACATATATATAAAATGTT [XGTACX_site3215] | 10.9 ± 0.58
78 | AATATATATAATAATTGTACAATACGTATGTTATAT [XGTACX_site8745] | 11 ± 0.54
79 | CATACACCCATACATACACACATACATATATATATA [CACACA_site8591] | 10.2 ± 0.11
80 | ATTTTTTTTAATTTGTACAAATTTTGTTCACAATTT [CACACA_negctrl_site1301] | 10.8 ± 0.4
81 | TAAAAAAAAAAAAAAGTACACACTTATAAAATATTA [CACACA_site872] | 11.6 ± 1
82 | TCTTTAAATTTCTCAACACACAGTTATAAAAAATAA [CACACA_site2856] | 9.8 ± 0.085
83 | ATAAATATTTACAAAAGTACACATAACTTTAGATAT [XGTACX_site1685] | 11.4 ± 0.9
84 | AAATGTTAATAAAGGTGTACACAAAATAAAAAAAAT [XGTACX_site463] | 11.7 ± 0.71
85 | TAATGGTATAAAAAATGTACATGTTTTTTTACAATT [XGTACX_site4285] | 11.2 ± 0.54
86 | TATATCATAAAAAATTGTACATATATATATTATATA [XGTACX_site6726] | 11 ± 0.69
87 | TAGTTCCTCAAAAATTTCCTTTGTCATTTTATTCAC [GTGCAC_negctrl_site20] | 10.17 ± 0.085
88 | TGTAAGTATTCTTGAGGTACACATATAAATATAGTA [XGTACX_site3207] | 11.4 ± 0.79
89 | AAAAAAAAAAAAAAAAGTACATATATATATTTATAT [XGTACX_site5893] | 11.7 ± 1
90 | GATAAAGTAAAAATATGTACATATATATTTTAAGTT [XGTACX_site6439] | 11.4 ± 0.78
91 | TTTTCTTTTTTCTGTTGTACTAAAAATAATTTTGTA [XGTACX_site5171] | 11.3 ± 0.87
92 | AAAAAAAAATTAAACATACACACGTTACTATTTTTA [CACACA_site1687] | 9.64 ± 0.26
93 | TTATATTTTTTAATTACACACAATTTTTATAAATAT [CACACA_site4148] | 9.985 ± 0.021
